Screens from PubChem.
RORgamma inh = blocks mouse ROR gamma transcriptional activity; P51450; Drosophila S2 Gal4-RORgamma UAS-luciferase reporter, 20 h; Potency, µM (doses to about 53.6 µM), for the others: at the top dose activity change, negative = inhibition, most hits filed as inhibitors; hit rate 5.4% among 310,000; further: nearly all actives have a fitted effect of over 60% in size
Target sequence (P51450 whole entry, looked up, the tested form may be a part): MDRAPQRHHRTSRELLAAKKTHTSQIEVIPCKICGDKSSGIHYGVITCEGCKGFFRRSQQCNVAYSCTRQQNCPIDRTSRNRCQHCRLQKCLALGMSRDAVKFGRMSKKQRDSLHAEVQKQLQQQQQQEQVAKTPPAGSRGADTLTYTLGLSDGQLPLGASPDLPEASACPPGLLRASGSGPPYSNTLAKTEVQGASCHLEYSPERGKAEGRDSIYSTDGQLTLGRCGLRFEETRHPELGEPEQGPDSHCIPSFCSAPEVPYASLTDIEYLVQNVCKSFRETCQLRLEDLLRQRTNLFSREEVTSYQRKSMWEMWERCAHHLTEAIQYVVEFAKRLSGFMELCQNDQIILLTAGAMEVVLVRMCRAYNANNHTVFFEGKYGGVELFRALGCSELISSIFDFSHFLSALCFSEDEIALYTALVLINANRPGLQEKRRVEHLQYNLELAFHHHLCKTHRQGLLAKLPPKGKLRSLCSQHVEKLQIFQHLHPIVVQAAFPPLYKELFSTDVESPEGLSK
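Schneider cells (Drosophila), stable Gal4 DBD–ROR gamma + UAS-luc; 1 hr cmpd preincubation; Cu2+ induction 700 uM final; 20 hr ambient; luminescence.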
Gal4-VP16 FLuc = counter-screen for ROR gamma inhibitors: Gal4-VP16 reporter | hit rate 3.5% among 310,000 | Potency, µM (series often up to 53.6 µM), without a hit: at the top dose activity, negative = inhibition, most hits filed as inhibitors | Drosophila S2 Gal4-VP16 UAS-luciferase, luminescence, 20 h;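 further: Gal4-VP16 expression switched on by copper sulfate through the metallothionein promoter; nearly all actives have a fitted effect of over 50% in size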
KinaseGlo FLuc = blocks Kinase-Glo luciferase, a counter-screen artifact | Q27757 | Kinase-Glo luciferase, ATP luminescence, 8 min | Potency, µM (series often up to 38.3 µM), without a hit: at the highest dose activity change, negative = inhibition, hits mostly inhibitors | hit rate 0.28% among 200,000; further: nearly all actives have a fitted effect of over 60% in size
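Inhibition of Kinase-Glo luciferase light generation was assessed at 10 uM ATP in pH 7.2 imidazole buffer, with luminescence measured after eight minutes at ambient temperature.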
The depositor's hits bear a star; ? = inconclusive; . = not tested or not shown; [ ] = remark or other dose. Hits are enriched below; roughly 6.2% of the tested compounds scored in any of these assays. The call rests on the fitted dose curve; in most records, active means well fitted curve in the direction sought with a large enough effect; inconclusive means small, poorly fitted or top-dose-only effect, or another doubt; inactive means no such curve, though single readings can be large; an effect the other way counts as inactive or inconclusive. On the % scale 0 is the no-effect control and ±100 the full control effect; potency means the concentration at half of the fitted maximal effect.

SMILES	RORgamma inh	Gal4-VP16 FLuc	KinaseGlo FLuc
O=C(c1ccco1)N1CCC2(CC1)CN(Cc1cc(C(F)(F)F)cc(C(F)(F)F)c1)C2	36%	-6%	1%
COc1ccc2c(c1)OCc1c-2oc2cc(OC)ccc12	17%	?	-2%
O=C(CCN1C(=O)C2CC=CCC2C1=O)Nc1cccc(Cl)c1 (stereo not drawn)	-5%	-6%	.
Cc1cc2nc3c(=O)[nH]c(=S)[nH]c3nc2cc1NC(=O)C(F)(F)F	-6%	-14%	.
COCCn1c(=O)c(-c2ccccc2)nc2cnc(N3CCNCC3)nc21	-9%	-6%	-2%
COc1ccc(N(CC(=O)N2CCc3ccccc3C2)S(=O)(=O)c2c(C)nn(C)c2C)cc1	-10%	-3%	-4%
Cc1c(/C=N/NC(=O)c2cccs2)c2ccccc2n1Cc1ccccc1Cl	-11%	-16%	.
Cc1ccc(-n2nnnc2SCC(=O)Nc2cccnc2Cl)cc1	?	13µM*	-1%
COc1cccc(-c2nc(CS(=O)(=O)CC(=O)Nc3cc(OC)ccc3OC)c(C)o2)c1	2%	3%	.
CCCC(=O)Nc1nnc(SCC(=O)N2CCCCC2)s1	6%	-1%	.
O=C(N/N=C/c1cccs1)c1ccc2ccccc2c1	4µM*	5.6µM*	.
CCn1c(-c2cc(-c3cccc(OC)c3)nc3ccccc23)n[nH]c1=S	5µM*	?	-4%
CC(C)N(Cc1nc(-c2ccccc2)no1)C(=O)C(Cl)(Cl)Cl	27%	-15%	-2%
NC(=O)CN1C(=O)NC2(CCOc3ccccc32)C1=O (stereo not drawn)	-25%	-16%	.
Cn1c(N2CCN(C(c3ccccc3)c3ccccc3)CC2)nc2ccccc21	11µM*	13µM*	.
Cc1ccc(C)c(N2CCN(C(=O)C34CC5CC(C3)CC(n3nnc(C)n3)(C5)C4)CC2)c1	6%	-13%	.
Cn1c(SCC(=O)c2ccccc2F)nnc1C1CC1	?	11µM*	7%
c1ccc(CNc2ncnc3sc4c(c23)CCCC4)nc1	-22%	5%	0%
CC1(C)CC(=O)C(C(c2ccc(Br)cc2)C2C(=O)CC(C)(C)CC2=O)C(=O)C1	-7%	-1%	.
CCNC(=O)NC(=O)CSc1nc2ccccc2n1CCOC	28%	1%	.
COc1ccc(N2Cc3ccccc3C2=NC(=O)c2cncc(Br)c2)cc1	-7%	6%	-5%
Cc1ccc(C)c(NC(=S)NCCc2c[nH]c3ccccc23)c1	1.3µM*	11µM*	.
Cc1cc(C)c2c(NC(=S)Nc3ccccc3)n[nH]c2n1	1.1µM*	3.2µM*	0%
C=CCn1c(Cc2cccc3ccccc23)n[nH]c1=S	4µM*	11µM*	1%
O=C(C1CCC1)N1CCc2cc(S(=O)(=O)Nc3ccc4c(c3)OCCO4)ccc21	?	20µM*	5%
SMILES	RORgamma inh	Gal4-VP16 FLuc	KinaseGlo FLuc
CC(C)=CC(=O)N1CC[C@@H](N2CCN(c3ccccc3F)CC2)[C@H](O)C1	15%	-3%	.
O=C(N/N=C/c1ccc(N2CCOCC2)cc1)c1ccc(O)cc1	4.5µM*	?	.
O=C(N/N=C/c1ccc(Cl)cc1Cl)c1cccc(F)c1	11µM*	?	-15%
COc1cc(/C=C/C(=O)OCC(=O)NCc2ccco2)ccc1OC(F)F	2.5µM*	4µM*	.
O=C(c1ccccc1)c1coc2ccc(O)c(Cl)c12	-3%	1%	-11%
CC(NC(=O)c1ccc(Cl)cc1)C(=O)NC1=NCCS1 (stereo not drawn)	-8%	-1%	-4%
CCn1cc(C(=O)O)c(=O)c2cnc(N3CCN(C(=S)Nc4ccccc4Cl)CC3)nc21	-9%	0%	.
COc1ccccc1CNC(=O)c1ccc2nc3[nH]c4ccccc4c3nc2c1	26%	?	0%
COc1ccc2nc(-c3cccc(N)c3)[nH]c2c1	?	13µM*	13µM*
NCCCC[C@H]1CNC(=O)C(=O)N1CCc1cccc2ccccc12	-12%	-1%	.
CCCN1C(=O)c2ccc(C(=O)Nc3cc(C)on3)cc2C1=O	3%	-3%[0.365 µM]	3%
CC(=O)Oc1ccc2oc(-c3ccccc3)c(C(N)=O)c2c1	1%	4%	.
O=C(N/N=C/c1c[nH]c2ccccc12)c1cc(-c2ccc(-c3ccccc3)cc2)n[nH]1	5.6µM*	?	0%
Cc1cc(C(=O)N2CCN(S(=O)(=O)c3ccccc3F)CC2)c(C)o1	13µM*	7%	3%
CCN(CC(=O)Nc1c(F)cccc1F)C(=O)c1ccc(Cl)c(S(=O)(=O)N2CCCCC2)c1	13%	0%	.
CCc1ccccc1O	35%	7%	.
CC#CCN1c2ccccc2[C@]23C[C@@H](C(=O)OC)N(S(=O)(=O)c4ccc(C#N)cc4)C2=NC(C(=O)OC)=C(C(=O)OC)[C@H]13	.	.	-1%[7.66 µM]
COC(=O)[C@@H]1C[C@H]1[C@@H](NC(=O)c1cnccn1)c1ccccc1	-2%	1%	2%
FC(F)(F)c1cnc(N2CCCN(C(=S)Nc3ccccc3)CC2)c(Cl)c1	7.9µM*	?	.
CCN1CCOC(CC(=O)Nc2ccc([N+](=O)[O-])cc2)C1=O (stereo not drawn)	34%	-11%	.
CCCOc1ccc(CNC(=O)c2ccc3nc(N4CCOCC4)sc3c2)cc1	-11%	-13%	.
Cc1ccc(Cl)cc1NC(=S)N(Cc1ccco1)C(C)c1cccs1 (stereo not drawn)	3.5µM*	7.1µM*	3%
CCOC(=O)CCN1C(=O)[C@H]2[C@@H]3[C@H](O)C=CC(=O)[C@H]3CC[C@H]2C1=O	-3%[10 µM]	-7%[10 µM]	.
COc1ccc2cc(C#N)c(=O)oc2c1	7%	-6%	.
O=[N+]([O-])c1ccc(N2CCN(C(=S)Nc3ccc(F)cc3F)CC2)cc1	13µM*	?	4%
SMILES	RORgamma inh	Gal4-VP16 FLuc	KinaseGlo FLuc
O=C(O)[C@@H]1[C@@H](C(=O)NCc2ccncc2)[C@@H]2C=C[C@@H]1O2	.	.	-1%[7.66 µM]
Cc1cc(C(=O)Nc2cnc3ccccc3c2)ccc1[N+](=O)[O-]	20%	6%	1%
COc1cc(CNn2c(C)n[nH]c2=S)cc(Cl)c1OCc1ccc(F)cc1	?	?	-1%
O=C(COC(=O)c1ccc[nH]c1=O)NCC1CCCO1 (stereo not drawn)	-41%	1%	1%
CC(C)C[C@H](NC(=O)CN(C)C(=O)[C@H](Cc1ccccc1)NC(=O)[C@H](Cc1ccccc1)NC(=O)[C@H](CCC(N)=O)NC(=O)[C@H](CCC(N)=O)NC(=O)[C@@H]1CCCN1C(=O)[C@H](CCCCN)NC(=O)[C@@H]1CCCN1C(=O)[C@@H](N)CCCN=C(N)N)C(=O)N[C@@H](CCS(C)(=O)=O)C(N)=O	-3%	5%	.
NC(=S)Nc1cc(Cl)cc(Cl)c1	-33%	-6%	.
Cc1ccc(NC(=O)CCCN2C(=S)NC(C)(C)CC2C)cc1 (stereo not drawn)	13µM*	?	1%
CC1CCCN(S(=O)(=O)c2ccc(C(=O)Nc3nnc(C4CC4)o3)cc2)C1 (stereo not drawn)	0.22µM*	1µM*	.
COc1ccc(NC(=O)c2ccccc2NC(=O)c2cccs2)cc1	30%	-3%	.
O=C1Cc2cc(S(=O)(=O)NCc3ccccc3Cl)cc3c2N1CCC3	-30%	3%	.
c1ccc(OCCOc2cccc3cccnc23)cc1	-20%	29%	0%
O=C(OCC(=O)N1CCCC1)c1cc(Cl)ccc1[N+](=O)[O-]	0%	0%	.
CCCCn1c(CCC)nc([N+](=O)[O-])c1Sc1ccc(Cl)cn1	?	10µM*	-2%
Cc1cc(/C=C2\NC(=S)N(C)C2=O)ccc1N1CCCC1	3.5µM*	?	0%
COc1ccc2c(c1)c(/C=N/Nc1nc3ccccc3[nH]1)c(C)n2C	3.5µM*	16µM*	.
COc1cc(/C=N/NC(=O)c2sc3ccccc3c2Cl)ccc1OC(=O)c1ccc([N+](=O)[O-])cc1	-17%	0%	.
COc1cccc(C(=O)CC(=O)C(=O)Nc2cc(OC)ccc2OC)c1	11µM*	?	.
